Compounds with a hit are over-represented: about 21% of the library has one in this group of screens.
IL1B secr inh = qHTS for Inhibitors of Inflammasome Signaling: IL-1-beta AlphaLISA Primary Screen. THP-1 LPS/ATP IL-1B secretion, AlphaLISA, 16 h; active compounds read low. activity change, % at 57.5 µM. AID 743279, 2014. 4.7% of 360,000 active; in the data active = activity change below about -50%; inconclusive = mostly about -30% to -49%; also: % is scaled to controls: 0 for no effect and ±100 for the full control effect
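Secreted IL-1B measured by AlphaLISA bead assay after 16 h compound exposure of THP-1 cells; compounds (final up to 57.5 uM) added 1 h before LPS (250 ng/mL) and ATP (1.25 mM) stimulation; lower signal means less secretion.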
DT40 TDP1 CPT = qHTS for Inhibitors of human tyrosyl-DNA phosphodiesterase 1 (TDP1): qHTS in cells in presence of CPT | 12% of 420,000 active | Potency, µM (doses to about 46.2 µM), without a hit: at the top dose activity change, negative = growth inhibition, hits mostly inhibitors | chicken DT40 Tdp1-/-;hTDP1 cells + 20 nM CPT, ATP luminescence, 48 h | AID 686979, 2013; also: potency is read from the fitted curve at half-maximal effect; % is scaled to controls: 0 for no effect and ±100 for the full control effect; nearly all actives have a fitted effect of over 55% in size
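Chicken DT40 Tdp1-/- cells complemented with human TDP1, 400 cells/well, exposed to compounds plus 20 nM camptothecin for at least 48 h at 37 C; viability read as ATP content by CellTiter-Glo luminescence.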
ClpP mod = qHTS Assay for Activators of ClpP. purified B. subtilis ClpP, FRET peptide cleavage, 20 min. Potency, µM (highest dose often 57.5 µM), for the others: top-dose activity change, negative = active. 1.9% of 340,000 active. AID 651965, 2013; active = well fitted falling curve with a large enough effect; inconclusive = small, poorly fitted or top-dose-only effect; inactive = no such curve, though single readings can be large or run the other way; also: potency is read from the fitted curve at half-maximal effect; the source files actives as falling curves though it sought activators and does not explain the sign; nearly all actives have a fitted effect of over 65% in size
Target sequence (P80244 whole entry, looked up): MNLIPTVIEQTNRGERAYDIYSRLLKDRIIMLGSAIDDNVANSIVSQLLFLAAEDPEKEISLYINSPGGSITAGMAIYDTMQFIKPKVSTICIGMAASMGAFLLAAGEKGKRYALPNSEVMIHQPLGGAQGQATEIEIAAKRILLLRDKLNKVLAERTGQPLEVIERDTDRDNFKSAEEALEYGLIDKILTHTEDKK
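Purified B. subtilis ClpP, 10 microg/mL final in Tris/HCl pH8 with KCl, BSA, glycerol and Tween-20, cleaved an Abz/nitrotyrosine-quenched decapeptide. Fluorescence (ex 320, em 430) was read at 0 and 20 min at room temperature. Delta was normalized to 5.8 microM ADEP and DMSO/no-enzyme controls.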
TDP1 cell noCPT = qHTS for Inhibitors of human tyrosyl-DNA phosphodiesterase 1 (TDP1): qHTS in cells in absence of CPT. DT40 Tdp1-/- hTDP1 cells, no CPT, ATP luminescence, 48 h. 15% of 420,000 active. AID 686978, 2013. Potency, µM (doses to about 46.2 µM), for the others: at the highest dose activity change, negative = growth inhibition, usual class: inhibitors; also: potency is read from the fitted curve at half-maximal effect; % is scaled to controls: 0 for no effect and ±100 for the full control effect; nearly all actives have a fitted effect of over 55% in size
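DT40 Tdp1-/-;hTDP1 cells, no CPT (DMSO vehicle only), 400 cells/well; compounds pin-transferred; ≥48 hr, 37 °C; CellTiter-Glo 30 min RT dark, luminescence read.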
DRD3 antagonist = qHTS of D3 Dopamine Receptor Antagonist: qHTS; D3R cells, DiscoveRx beta-arrestin luminescence, antagonist mode; active compounds read low; 2.5% of 360,000 active; D(3) dopamine receptor (Homo sapiens), P35462; max response, negative = inhibition, %; AID 652054, 2013; in the data active = max response below about -50%; inconclusive = no clear call, values can overlap the other calls; also: % is scaled to controls: 0 for no effect and ±100 for the full control effect
Target sequence (P35462 whole entry, looked up): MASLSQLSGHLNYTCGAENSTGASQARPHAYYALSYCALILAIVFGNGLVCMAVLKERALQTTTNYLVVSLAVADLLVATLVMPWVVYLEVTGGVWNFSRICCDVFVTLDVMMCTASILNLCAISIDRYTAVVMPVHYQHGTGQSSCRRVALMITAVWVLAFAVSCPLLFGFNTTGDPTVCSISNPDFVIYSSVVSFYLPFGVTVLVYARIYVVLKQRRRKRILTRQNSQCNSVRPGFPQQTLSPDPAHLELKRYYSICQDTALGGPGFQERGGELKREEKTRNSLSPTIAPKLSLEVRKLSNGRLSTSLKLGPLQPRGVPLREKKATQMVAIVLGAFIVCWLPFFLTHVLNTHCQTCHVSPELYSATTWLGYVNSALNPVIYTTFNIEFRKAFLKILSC
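Cells plated overnight at 1500 cells/well, then exposed to library compounds with dopamine controls for 90 minutes at 37 degrees C. DiscoveRx reagent added for 30–60 minutes at room temperature; luminescence read, quantitative HTS format.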
DRD3 agonist = qHTS of D3 Dopamine Receptor Agonist: qHTS | D(3) dopamine receptor (Homo sapiens), P35462 | 0.58% of 410,000 active | max activation, % | D3R DiscoveRx beta-arrestin cells, luminescence, 90 min; in the data active = max activation above about 30%; also: 0% is about no effect
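Cells at 1500/well, incubated overnight, then treated with pinned compounds (dopamine as control) for 90 min at 37 degrees C. DiscoveRx reagent added for 30 - 60 minutes at room temperature; luminescence read.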
Starred values were filed as active, the others as inactive; ? = inconclusive; · = not tested or not shown; [ ] = remark or other dose. Unless noted, calls follow the shape of the dose curve; as a rule, active = well fitted inhibition curve with a large enough effect; inconclusive = small, poorly fitted or top-dose-only effect; inactive = flat fitted curve, though single readings scatter.

SMILES | IL1B secr inh | DT40 TDP1 CPT | ClpP mod | TDP1 cell noCPT | DRD3 antagonist | DRD3 agonist
CCCOc1ccc(CCC(=O)N/N=C/c2ccco2)cc1 | · | -3% | · | -28% | 9 | 7
CC(=O)c1ccc(N2CCN(C(=O)[C@H](C)NC(=O)c3ccccc3Cl)CC2)cc1 | 0 | ? | · | ? | -1 | -4
C[C@]1(O)CC(=O)C=C[C@H]1Nc1ccccc1 | -104* | ? | -1% | 18µM* | -52* | -21
Cc1sc2ncnc(N3CCC(C(=O)N(CC(C)C)c4nc5ccccc5s4)CC3)c2c1C | 12 | 21µM* | ? | 15µM* | 12 | -9
Cc1cccc(C(=O)c2cn[nH]c2-c2ccc(C)cc2O)c1 | -7 | -9% | -6% | -23% | 1 | 5
CSc1ncccc1C(=O)Nc1cccc(S(=O)(=O)N2CCCCCC2)c1 | -23 | ? | 1% | 29µM* | -2 | -1
COc1ccc(CNC(=O)CCSc2nc(-c3ccc4c(c3)OCO4)cc(C(F)(F)F)n2)cc1 | -12 | -20% | 7.9µM* | ? | 6 | -1
CC(Sc1nnnn1C)C(=O)NC1CCCc2ccccc21 (centres undefined) | 11 | 9% | 0% | 7% | 9 | 1
COc1ccc(/C=C2/SC(=O)N(CCNC(=O)C3COc4ccccc4O3)C2=O)cc1 (centres undefined) | 8 | ? | 1% | 21µM* | 17 | 9
Cc1cccc(C(=O)NCC(=O)OCCOc2ccccc2Cl)c1 | 8 | ? | -3% | 2% | -15 | -7
CSc1ncccc1C(=O)N1CCN(S(=O)(=O)c2ccc(F)cc2)CC1 | 6 | -21% | -2% | 12% | -18 | 1
COc1ccc(N(CC(=O)N2CCN(c3cccc(C)c3C)CC2)S(=O)(=O)c2c(C)noc2C)cc1 | -28 | 21µM* | 0% | 16µM* | 5 | 5
COc1cc(-c2noc(C)c2C#CC2(O)CCCCC2)cc(OC)c1OC | ? | ? | -1% | 21µM* | 31 | 2
COc1cc(N)c(N)cc1OC | · | ? | -12% | ? | · | ·
O=S(=O)(CC(CN1CCOCC1)N1CCOCC1)c1ccccc1 (centres undefined) | 0 | 2% | 0% | 2% | 16 | -4
COc1ccccc1C(=O)NCCC(=O)N1CCN(c2ccccc2O)CC1 | -11 | -13% | -4% | -20% | 28 | 4
O=C(NCc1ccncc1)c1cccc(S(=O)(=O)NCc2ccccc2)c1 | 18 | -4% | 0% | 0% | -5 | 0
COc1ccc2ccccc2c1CN1CCOc2ccc(CN3CCN(CCO)CC3)cc2C1 | · | 10%[9.04 µM] | · | ? | · | ·
Cc1cccc(OCCNC(=O)c2ccc(Cl)c(S(=O)(=O)NCc3cccnc3)c2)c1 | 104 | 3.7µM* | 0% | 2.6µM* | -3 | -16
Cn1c(Cc2ccccc2)[n+](C)c2ccccc21 | 37 | ? | · | 15µM* | -6 | -1
CCN1CCN(c2ccc(S(=O)(=O)N3CCCCC3)cc2NC(=O)/C=C/c2ccc(Cl)cc2)CC1 | -93* | ? | -3% | ? | -3 | -2
Cc1ccc(N2CC(C(=O)Nc3nc4ccc(S(C)(=O)=O)cc4s3)CC2=O)cc1 (centres undefined) | 43 | -14% | 1% | 14% | -7 | -11
CCOc1ccc(CCNC(=O)CN2C(=O)c3cccnc3Oc3ccc(Cl)cc32)cc1 | -10 | ? | -3% | 21µM* | 4 | -2
CCCCn1c(O)c(N=NC(=O)c2ccco2)c2ccccc21 | -11 | ? | 0% | 18µM* | 13 | -5
O=C(N/N=C\c1ccc([N+](=O)[O-])o1)c1cncc(Br)c1 | -79* | 4.6µM* | -2% | 6.5µM* | -2 | 5
SMILES | IL1B secr inh | DT40 TDP1 CPT | ClpP mod | TDP1 cell noCPT | DRD3 antagonist | DRD3 agonist
C/C(=N\OCC(=O)Nc1ccc(OC(F)(F)F)cc1)c1ccc2c(c1)OCCO2 | -69* | -2% | -2% | ? | -20 | 14
O=C(NN1CCOCC1)c1cc(-c2ccncc2)nc2ccccc12 | 16 | -7% | -11% | -29% | 12 | 8
O=C(COC(=O)c1ccc(S(=O)(=O)N2CCCC2)cc1)NCc1ccco1 | 27 | -1% | · | 1% | -1 | 7
CC(=O)n1nc2nc(C)cc(C)c2c1N | 35 | -16% | 1% | 2% | -28 | -25
O=C(CNS(=O)(=O)c1cccc(Br)c1)NCC1CCCCC1 | 37 | 0% | · | -12% | -2 | -1
CCNC(=S)NCc1ccc(OC)c(OC)c1 | 11 | 17% | 1% | 7% | 7 | 8
Cc1ccc(NC(=O)COc2ccc(/C=N/NC(=O)CSCc3ccccc3)cc2)cc1 | 33 | ? | -8% | ? | 19 | -23
N#Cc1ccc(CSc2ccc(S(=O)(=O)N3CCCC3)cn2)cc1 | -24 | ? | 0% | 26µM* | -19 | -4
Cc1ccc(C(=O)N(CC(=O)NC2CCCCC2)c2ccccc2F)s1 | 2 | 2% | 2% | -33% | 4 | -9
CC(=O)C1=C(O)CC(c2ccccc2)CC1=NCCc1c(C)[nH]c2ccc(C)cc12 (centres undefined) | 1 | ? | 0% | ? | -9 | -8
O=C(NCCN1C(=O)S/C(=C\c2ccc(Cl)c(Cl)c2)C1=O)C1COc2ccccc2O1 (centres undefined) | -56* | ? | -7% | ? | 57 | 14
O=[N+]([O-])c1ccc(/C=C/c2ccnc3ccccc23)c([N+](=O)[O-])c1 | · | 35µM* | 1% | 20µM* | · | ·
CC(=O)Nc1cccc(NC(=O)c2ccc([N+](=O)[O-])cc2Cl)c1 | 3 | -17% | 3% | ? | -15 | -18
COc1cc(/C=C/C(=O)O)cc(S(=O)(=O)NCCCO)c1OC | 8 | -7% | 28µM* | 1% | 14 | -5
